# Measured values: ChEMBL document CHEMBL2218924, “A broad activity screen in support of a chemogenomic map for kinase signalling research and drug discovery” (Biochem J, 2013)
# Columns and labels:
# [1] = biological target: T1, Serine/threonine-protein kinase TBK1 (Homo sapiens) (UniProt Q9UHD2); conditions: at 10 µM
# T1 sequence (whole entry): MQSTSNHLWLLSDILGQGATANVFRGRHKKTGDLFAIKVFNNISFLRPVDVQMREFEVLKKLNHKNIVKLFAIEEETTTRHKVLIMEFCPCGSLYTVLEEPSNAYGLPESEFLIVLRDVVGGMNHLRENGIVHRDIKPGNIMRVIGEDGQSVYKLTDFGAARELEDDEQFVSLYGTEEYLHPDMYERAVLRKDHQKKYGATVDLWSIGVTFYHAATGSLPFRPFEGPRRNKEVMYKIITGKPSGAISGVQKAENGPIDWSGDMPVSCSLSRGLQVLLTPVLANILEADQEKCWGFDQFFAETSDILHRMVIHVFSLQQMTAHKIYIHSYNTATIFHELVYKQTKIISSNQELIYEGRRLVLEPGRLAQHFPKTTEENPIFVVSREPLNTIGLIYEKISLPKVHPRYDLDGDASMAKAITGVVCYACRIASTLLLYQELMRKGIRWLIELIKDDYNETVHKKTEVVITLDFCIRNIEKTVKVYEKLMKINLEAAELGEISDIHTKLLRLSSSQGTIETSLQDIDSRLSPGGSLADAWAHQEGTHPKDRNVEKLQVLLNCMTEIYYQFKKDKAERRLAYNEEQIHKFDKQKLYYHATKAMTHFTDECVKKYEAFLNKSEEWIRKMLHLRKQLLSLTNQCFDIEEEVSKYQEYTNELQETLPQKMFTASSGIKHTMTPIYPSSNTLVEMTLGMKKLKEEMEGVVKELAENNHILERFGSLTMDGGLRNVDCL
# [2] = biological target: T2, TGF-beta receptor type-1 (Homo sapiens) (UniProt P36897); conditions: at 1 µM
# T2 sequence (whole entry): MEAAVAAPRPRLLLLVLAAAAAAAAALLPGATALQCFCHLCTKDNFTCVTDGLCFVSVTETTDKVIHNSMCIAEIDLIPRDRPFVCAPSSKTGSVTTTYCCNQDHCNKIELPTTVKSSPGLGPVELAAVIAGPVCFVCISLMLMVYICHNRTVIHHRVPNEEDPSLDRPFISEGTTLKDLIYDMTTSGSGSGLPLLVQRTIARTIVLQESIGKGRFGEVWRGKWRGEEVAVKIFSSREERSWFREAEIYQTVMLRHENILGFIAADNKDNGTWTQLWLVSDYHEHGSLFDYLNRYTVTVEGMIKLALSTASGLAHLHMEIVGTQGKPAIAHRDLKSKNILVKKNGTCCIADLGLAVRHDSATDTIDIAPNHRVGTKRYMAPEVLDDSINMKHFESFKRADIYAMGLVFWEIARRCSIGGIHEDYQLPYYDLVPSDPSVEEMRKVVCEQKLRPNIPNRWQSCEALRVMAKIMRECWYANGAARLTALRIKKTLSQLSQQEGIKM
# [3] = biological target: T2, TGF-beta receptor type-1 (Homo sapiens); conditions: at 10 µM
# [4] = biological target: Insulin-like growth factor 1 receptor (Homo sapiens) (UniProt P08069); conditions: at 1 µM
# Sequence of Insulin-like growth factor 1 receptor (Homo sapiens) (P08069 31-736 limits assumed): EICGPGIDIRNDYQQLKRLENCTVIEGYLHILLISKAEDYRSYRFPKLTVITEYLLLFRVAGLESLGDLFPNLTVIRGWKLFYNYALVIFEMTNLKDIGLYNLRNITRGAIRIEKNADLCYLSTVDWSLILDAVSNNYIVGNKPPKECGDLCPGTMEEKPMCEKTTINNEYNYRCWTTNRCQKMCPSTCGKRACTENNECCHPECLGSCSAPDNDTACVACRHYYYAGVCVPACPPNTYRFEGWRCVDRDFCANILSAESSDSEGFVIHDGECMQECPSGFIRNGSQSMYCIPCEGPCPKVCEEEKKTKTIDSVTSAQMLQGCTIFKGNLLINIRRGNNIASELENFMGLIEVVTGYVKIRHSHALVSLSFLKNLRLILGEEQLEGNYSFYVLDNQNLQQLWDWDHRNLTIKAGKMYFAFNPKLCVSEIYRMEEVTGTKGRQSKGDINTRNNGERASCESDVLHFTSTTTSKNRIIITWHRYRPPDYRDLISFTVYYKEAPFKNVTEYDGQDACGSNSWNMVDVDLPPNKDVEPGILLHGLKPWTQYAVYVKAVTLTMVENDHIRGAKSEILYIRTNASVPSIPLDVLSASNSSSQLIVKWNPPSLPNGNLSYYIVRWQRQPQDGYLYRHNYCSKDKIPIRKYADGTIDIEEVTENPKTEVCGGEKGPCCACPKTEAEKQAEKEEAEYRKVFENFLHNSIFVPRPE
# Sequence of Insulin-like growth factor 1 receptor (Homo sapiens) (P08069 741-1367 limits assumed): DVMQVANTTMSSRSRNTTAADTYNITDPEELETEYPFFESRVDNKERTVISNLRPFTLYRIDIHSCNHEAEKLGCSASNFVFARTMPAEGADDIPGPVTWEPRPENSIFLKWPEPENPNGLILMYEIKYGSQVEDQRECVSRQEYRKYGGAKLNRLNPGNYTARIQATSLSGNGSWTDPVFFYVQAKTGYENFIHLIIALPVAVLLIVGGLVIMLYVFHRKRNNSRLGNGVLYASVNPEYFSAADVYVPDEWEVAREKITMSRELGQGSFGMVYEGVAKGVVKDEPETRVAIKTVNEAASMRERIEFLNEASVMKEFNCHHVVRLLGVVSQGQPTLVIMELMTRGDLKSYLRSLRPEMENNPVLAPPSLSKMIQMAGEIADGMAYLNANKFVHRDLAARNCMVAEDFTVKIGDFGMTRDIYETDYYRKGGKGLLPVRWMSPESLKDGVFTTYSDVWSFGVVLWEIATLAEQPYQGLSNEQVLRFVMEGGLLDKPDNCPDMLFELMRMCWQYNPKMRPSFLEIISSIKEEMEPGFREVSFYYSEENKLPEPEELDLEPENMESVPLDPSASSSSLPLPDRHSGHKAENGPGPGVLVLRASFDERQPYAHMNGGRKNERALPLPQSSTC
# [5] = biological target: Insulin-like growth factor 1 receptor (Homo sapiens) (UniProt P08069); conditions: at 10 µM
# [6] = biological target: T3, Inhibitor of nuclear factor kappa-B kinase subunit alpha (Homo sapiens) (UniProt O15111); conditions: at 1 µM
# T3 sequence (whole entry): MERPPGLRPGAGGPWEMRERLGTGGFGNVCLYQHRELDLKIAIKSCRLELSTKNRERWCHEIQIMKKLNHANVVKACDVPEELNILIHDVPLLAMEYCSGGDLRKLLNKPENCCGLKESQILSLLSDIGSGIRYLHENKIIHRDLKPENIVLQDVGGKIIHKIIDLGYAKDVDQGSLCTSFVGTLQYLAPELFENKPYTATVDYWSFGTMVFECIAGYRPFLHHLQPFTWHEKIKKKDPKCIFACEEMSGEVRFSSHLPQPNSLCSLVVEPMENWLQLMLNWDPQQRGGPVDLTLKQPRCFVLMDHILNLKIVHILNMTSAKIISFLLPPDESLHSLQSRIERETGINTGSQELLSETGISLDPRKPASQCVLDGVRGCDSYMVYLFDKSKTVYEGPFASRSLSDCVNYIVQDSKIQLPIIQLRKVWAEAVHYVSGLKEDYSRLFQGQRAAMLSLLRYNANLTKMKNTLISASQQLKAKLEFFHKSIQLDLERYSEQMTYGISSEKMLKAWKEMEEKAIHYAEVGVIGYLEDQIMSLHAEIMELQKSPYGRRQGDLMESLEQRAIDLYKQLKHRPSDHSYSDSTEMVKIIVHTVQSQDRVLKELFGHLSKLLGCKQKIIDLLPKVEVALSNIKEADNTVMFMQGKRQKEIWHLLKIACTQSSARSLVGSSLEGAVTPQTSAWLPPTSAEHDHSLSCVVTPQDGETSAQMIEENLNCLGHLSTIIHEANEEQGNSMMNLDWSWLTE
# [7] = biological target: T3, Inhibitor of nuclear factor kappa-B kinase subunit alpha (Homo sapiens); conditions: at 10 µM
# [8] = biological target: T4, Inhibitor of nuclear factor kappa-B kinase subunit beta (Homo sapiens) (UniProt O14920); conditions: at 1 µM
# T4 sequence (whole entry): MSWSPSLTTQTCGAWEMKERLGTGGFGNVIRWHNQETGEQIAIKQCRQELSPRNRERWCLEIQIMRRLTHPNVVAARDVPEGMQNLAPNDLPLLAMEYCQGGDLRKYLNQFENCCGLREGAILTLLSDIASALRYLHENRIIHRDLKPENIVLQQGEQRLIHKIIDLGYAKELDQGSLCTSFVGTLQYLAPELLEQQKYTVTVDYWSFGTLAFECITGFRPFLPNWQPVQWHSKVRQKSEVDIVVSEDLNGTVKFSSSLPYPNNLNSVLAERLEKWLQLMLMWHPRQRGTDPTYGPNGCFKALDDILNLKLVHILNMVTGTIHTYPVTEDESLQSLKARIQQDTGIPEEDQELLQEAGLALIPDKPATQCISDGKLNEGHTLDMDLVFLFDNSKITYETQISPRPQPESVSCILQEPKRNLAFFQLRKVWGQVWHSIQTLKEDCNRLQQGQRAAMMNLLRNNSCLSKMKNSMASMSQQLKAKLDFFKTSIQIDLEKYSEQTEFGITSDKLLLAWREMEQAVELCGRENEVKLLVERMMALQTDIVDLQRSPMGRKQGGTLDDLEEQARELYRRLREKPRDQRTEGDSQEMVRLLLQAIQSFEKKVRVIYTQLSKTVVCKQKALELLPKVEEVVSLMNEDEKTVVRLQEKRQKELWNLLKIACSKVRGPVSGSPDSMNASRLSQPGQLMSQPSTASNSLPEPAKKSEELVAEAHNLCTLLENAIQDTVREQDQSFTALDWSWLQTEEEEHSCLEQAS
# [9] = biological target: T4, Inhibitor of nuclear factor kappa-B kinase subunit beta (Homo sapiens); conditions: at 10 µM
# [10] = biological target: Insulin receptor (Homo sapiens) (UniProt P06213); conditions: at 1 µM
# Sequence of Insulin receptor (Homo sapiens) (P06213 28-758 limits assumed): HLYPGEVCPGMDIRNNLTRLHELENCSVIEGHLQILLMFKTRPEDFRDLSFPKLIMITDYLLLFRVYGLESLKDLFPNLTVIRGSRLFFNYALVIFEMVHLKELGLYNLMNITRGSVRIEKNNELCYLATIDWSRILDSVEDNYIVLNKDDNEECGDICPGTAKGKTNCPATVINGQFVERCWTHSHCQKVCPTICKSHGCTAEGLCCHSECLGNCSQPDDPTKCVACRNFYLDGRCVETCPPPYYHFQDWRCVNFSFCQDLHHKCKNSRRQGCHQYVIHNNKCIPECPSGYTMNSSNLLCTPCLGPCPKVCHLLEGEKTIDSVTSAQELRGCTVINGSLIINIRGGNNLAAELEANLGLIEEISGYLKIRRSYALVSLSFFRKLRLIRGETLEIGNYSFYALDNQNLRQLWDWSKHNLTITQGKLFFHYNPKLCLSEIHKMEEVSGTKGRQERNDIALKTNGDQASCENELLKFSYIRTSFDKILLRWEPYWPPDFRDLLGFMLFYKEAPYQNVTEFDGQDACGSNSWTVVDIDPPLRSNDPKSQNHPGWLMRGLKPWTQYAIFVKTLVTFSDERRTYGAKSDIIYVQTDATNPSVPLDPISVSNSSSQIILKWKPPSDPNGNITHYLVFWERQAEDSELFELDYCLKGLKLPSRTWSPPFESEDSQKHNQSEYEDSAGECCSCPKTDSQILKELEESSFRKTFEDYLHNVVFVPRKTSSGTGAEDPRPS
# Sequence of Insulin receptor (Homo sapiens) (P06213 763-1382 limits assumed): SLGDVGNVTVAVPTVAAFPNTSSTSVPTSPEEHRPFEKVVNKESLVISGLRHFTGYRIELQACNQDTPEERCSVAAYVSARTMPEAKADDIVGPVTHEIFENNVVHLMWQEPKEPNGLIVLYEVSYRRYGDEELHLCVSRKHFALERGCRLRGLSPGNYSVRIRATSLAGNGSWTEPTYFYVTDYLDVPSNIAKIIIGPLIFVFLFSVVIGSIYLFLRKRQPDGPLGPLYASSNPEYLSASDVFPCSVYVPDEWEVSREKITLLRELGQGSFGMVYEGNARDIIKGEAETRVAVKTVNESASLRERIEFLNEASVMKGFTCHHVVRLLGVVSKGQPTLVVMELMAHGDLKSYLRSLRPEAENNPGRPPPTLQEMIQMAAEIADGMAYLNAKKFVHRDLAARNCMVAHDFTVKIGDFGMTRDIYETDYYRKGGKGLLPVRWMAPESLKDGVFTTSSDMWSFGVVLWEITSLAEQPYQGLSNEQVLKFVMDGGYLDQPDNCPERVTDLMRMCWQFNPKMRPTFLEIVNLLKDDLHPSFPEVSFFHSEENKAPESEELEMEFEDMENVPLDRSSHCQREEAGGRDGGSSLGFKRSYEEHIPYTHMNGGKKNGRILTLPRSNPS
smiles,measurement,setting,value
O=C1Nc2cc(Br)ccc2/C1=C1/Nc2ccccc2/C1=N\O,residual activity,[1],15%
same,residual activity,[2],88%
same,residual activity,[3],77%
same,residual activity,[4],99%
same,residual activity,[5],101%
same,residual activity,[6],105%
same,residual activity,[7],100%
same,residual activity,[8],101%
same,residual activity,[9],85%
same,residual activity,[10],75%
